Inconclusive results are not listed. Active and inactive are the calls of the source. Calls follow the shape of the dose curve; as a rule, active = well fitted curve in the direction sought with a large enough effect; inconclusive = small, poorly fitted or top-dose-only effect, or another doubt; inactive = no such curve, though single readings can be large; an effect the other way counts as inactive or inconclusive.

Test [1] can be described thus: qHTS of pediatric cancer cell lines to identify multiple opportunities for drug repurposing: Primary screen for control Hh wild type fibroblast cells (AID 1347106).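 Also: series mostly up to about 46 µM; a drop in luminescence marks cytotoxicity and a rise apparent proliferation; nearly all actives have a fitted effect of over 55% in size.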 The gist of the method:
(§1)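 Cells (500-1,000/well) in growth media were settled 5 h at 37 degrees C, then given compounds for 48 h. Viability was read as CellTiter-Glo luminescence. Primary runs used MIPE at 11 points (0.78 nM-46 µM) and NPC at 8 points (0.59 nM-46 µM); follow-ups used 11 points.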

A short description of test [2]: qHTS of pediatric cancer cell lines to identify multiple opportunities for drug repurposing: Primary screen for Rh41 cells (AID 1347108). Also: potency is read from the fitted curve at half-maximal effect; nearly all actives have a fitted effect of over 70% in size. The gist of the method:
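Luminescence from CellTiter-Glo served as readout of metabolically active cells after 48 h compound exposure. Titrations: MIPE 11-point, from 0.78 nM; NPC 8-point, from 0.59 nM (final). Concentration-response curves came straight from the primary screen.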
For orientation: In qHTS, concentration-response curves come from the screen itself.

Test [3] is described as follows: qHTS of pediatric cancer cell lines to identify multiple opportunities for drug repurposing: Confirmatory screen for A673 cells (AID 1347110).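 Also: potency is read from the fitted curve at half-maximal effect; cells exposed to compound for 48 h before the viability read; nearly all actives have a fitted effect of over 65% in size.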 The gist of the method: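 Forty-eight-hour viability assay. Follow-up compounds ran at 11-point dilutions; positive control bortezomib at 2.3 uM final, neutral control DMSO.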
Test [4] in a line: qHTS of pediatric cancer cell lines to identify multiple opportunities for drug repurposing: Confirmatory screen for SK-N-MC cells (AID 1347111).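 Also: cells exposed to compound for 48 h before the readout; nearly all actives have a fitted effect of over 70% in size.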 Also: potency is read from the fitted curve at half-maximal effect. In short, it runs like this: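 Metabolically active cells were quantified by ATP-dependent luminescence (CellTiter-Glo, 15 min at room temperature) following 48 h treatment. Cells had been plated at 500-1,000 per well and settled for 5 h beforehand.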

A short description of test [5]: qHTS of pediatric cancer cell lines to identify multiple opportunities for drug repurposing: Confirmatory screen for BT-12 cells (AID 1347112). Also: nearly all actives have a fitted effect of over 55% in size. Also: potency is read from the fitted curve at half-maximal effect. In short, it runs like this:
as §1

A short description of test [6]: qHTS of pediatric cancer cell lines to identify multiple opportunities for drug repurposing: Confirmatory screen for LAN-5 cells (AID 1347113). Also: nearly all actives have a fitted effect of over 65% in size. Also: potency is read from the fitted curve at half-maximal effect. The gist of the method: as §1
Test [7] in a line: qHTS of pediatric cancer cell lines to identify multiple opportunities for drug repurposing: Confirmatory screen for DAOY cells (AID 1347114). Also: potency is read from the fitted curve at half-maximal effect; nearly all actives have a fitted effect of over 65% in size. In short, it runs like this:
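Viability measured as metabolically active cells via CellTiter-Glo luminescence following 48 hours of compound exposure, 11-point dilutions in confirmatory testing. 500-1,000 cells/well plated 5 hours before dosing; controls were DMSO and 2.3 µM bortezomib.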

Test [8] is described as follows: qHTS of pediatric cancer cell lines to identify multiple opportunities for drug repurposing: Primary screen for Rh30 cells (AID 1347107). Also: nearly all actives have a fitted effect of over 75% in size. Also: potency is read from the fitted curve at half-maximal effect. The gist of the method:
as §1

Test [9] is described as follows: qHTS of pediatric cancer cell lines to identify multiple opportunities for drug repurposing: Confirmatory screen for NB1643 cells (AID 1347109). Also: nearly all actives have a fitted effect of over 45% in size. Also: potency is read from the fitted curve at half-maximal effect. The gist of the method: as §1

Turning to `CC(C)c1cnn2c(NCc3ccccc3)cc(N[C@@H](CO)[C@H](O)CO)nc12`, the Potency result in [1] is “inactive”. Moreover, the Potency in test [2] was 0.743 µM (active); in [3], 0.369 µM (active); in test [4], 0.585 µM (active); in test [5], 0.522 µM (active); in test [6], 0.293 µM (active); in test [7] it was 0.827 µM (active).

Take `Cc1ccc2nc(NC(=O)CSc3nc4c(c(=O)n3-c3ccccc3)SCC4)sc2c1`: the Potency in test [2] was 14.8 µM (active); in [3] it was 1.04 µM (active); in [4], 11.7 µM (active); in [5], 3.29 µM (active); in test [7], 7.37 µM (active).

As for `Nc1nc(Nc2ccc(S(N)(=O)=O)cc2)nn1C(=O)c1c(F)cccc1F`, in [8], the Potency result was “inactive”. For the same compound, the Potency in [2] is 14.8 µM (active).

Turning to `CC(C)c1cc(-c2n[nH]c(=O)n2-c2ccc3c(ccn3C)c2)c(O)cc1O`, the Potency result in [8], in [4] and in [6] was “inactive” each time. For the same compound, the Potency in test [3] was 18.5 µM (active).

`CC(C)(C)c1cnc(CSc2cnc(NC(=O)C3CCNCC3)s2)o1`: the Potency result in [8] is “inactive”. Also, the Potency is 0.59 µM (active) in test [2]; 0.165 µM (active) in test [9]; 0.414 µM (active) in test [3]; 0.329 µM (active) in [4]; 0.369 µM (active) in test [5]; 0.261 µM (active) in test [6]. Besides, the Potency in [7] was 1.17 µM (active).

`CNC(=O)c1cc(Oc2ccc(NC(=O)Nc3cc(C(C)(C)C)nn3-c3ccc4ncccc4c3)c(F)c2)ccn1`: the Potency in test [2] was 23.5 µM (active).

Take `CC(C)c1cc(C(=O)N2Cc3ccc(CN4CCN(C)CC4)cc3C2)c(O)cc1O`: the Potency result in [8] is “inactive”. The Potency in [9] is 0.369 µM (active); in [3], 0.293 µM (active); in test [4], 0.585 µM (active); in test [5] it was 16.5 µM (active); in test [6] it was 0.465 µM (active).

Take `COc1ccc(OC)c(-c2nnc3ccc(-c4ccc(OC)c(O[C@@H]5CCOC5)c4)nn23)c1`: the Potency in test [2] was 20.9 µM (active); in [9], 5.22 µM (active); in test [3] it was 10.4 µM (active); in test [4], 4.65 µM (active). The Potency result in [5] was “inactive”.

On to `Cc1ccc(C(N)=O)cc1Nc1nccc(-c2cn(C(C)C)c3cnccc23)n1`, for which, in [1], the Potency entry is “inactive”. The Potency was 18.7 µM (active) in [2]; 9.55 µM (active) in test [3]; 7.59 µM (active) in test [4]; 13.5 µM (active) in test [5]; 8.51 µM (active) in [6]; 13.5 µM (active) in test [7].

Consider `CCN1CCN(Cc2ccc(-c3cc4c(N[C@H](C)c5ccccc5)ncnc4[nH]3)cc2)CC1`, for which the Potency entry in test [1] is “inactive”. Besides, the Potency is 13.5 µM (active) in test [9]; 0.479 µM (active) in test [3]; 0.851 µM (active) in test [4]; 26.9 µM (active) in test [5]; 9.55 µM (active) in test [6]; 8.51 µM (active) in [7].

Consider `Cc1cnc(-c2cnc(NCCNc3ccc(C#N)cn3)nc2-c2ccc(Cl)cc2Cl)[nH]1`, for which the Potency result in [1], in [9], in test [5] and in [6] was “inactive” each time. The Potency is 11.7 µM (active) in test [4] and 16.5 µM (active) in [7].

As to `Fc1cc(-c2cccc3ncc(-c4cnn(C5CCNCC5)c4)nc23)cc(F)c1CN1CCOCC1`, the Potency in [8] and in [2] was 23.5 µM (active) each time.

The record behind these values is PubChem BioAssay (NCATS).
